# Source: PubChem
# TDP1 cell noCPT: qHTS for Inhibitors of human tyrosyl-DNA phosphodiesterase 1 (TDP1): qHTS in cells in absence of CPT | Potency, µM (highest dose often 46.2 µM), for inactives: at the top dose activity change, negative = growth inhibition, hits mostly inhibitors | AID 686978, 2013 | DT40 Tdp1-/- hTDP1 cells, no CPT, ATP luminescence, 48 h | actives 15% (n = 420,000); also: nearly all actives have a fitted effect of over 55% in size
#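 Growth of hTDP1-complemented DT40 Tdp1-knockout cells is measured by ATP luminescence after at least 48 hr compound exposure at 37 °C, with DMSO substituting for the 20 nM CPT used in the parallel screen.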
# ALOX12 inh: Primary qHTS assay for inhibitors of human arachidonate 12S-lipoxygenase (ALOX12): Round 2; AID 1671190, 2021; actives 1.1% (n = 580,000); Potency, µM (top dose mostly 108 µM), for inactives: at the highest dose activity change, negative = inhibition, hits mostly inhibitors; Polyunsaturated fatty acid lipoxygenase ALOX12 (Homo sapiens), P18054; purified 12hLO, xylenol orange hydroperoxide absorbance
# Target sequence (P18054 whole entry, looked up): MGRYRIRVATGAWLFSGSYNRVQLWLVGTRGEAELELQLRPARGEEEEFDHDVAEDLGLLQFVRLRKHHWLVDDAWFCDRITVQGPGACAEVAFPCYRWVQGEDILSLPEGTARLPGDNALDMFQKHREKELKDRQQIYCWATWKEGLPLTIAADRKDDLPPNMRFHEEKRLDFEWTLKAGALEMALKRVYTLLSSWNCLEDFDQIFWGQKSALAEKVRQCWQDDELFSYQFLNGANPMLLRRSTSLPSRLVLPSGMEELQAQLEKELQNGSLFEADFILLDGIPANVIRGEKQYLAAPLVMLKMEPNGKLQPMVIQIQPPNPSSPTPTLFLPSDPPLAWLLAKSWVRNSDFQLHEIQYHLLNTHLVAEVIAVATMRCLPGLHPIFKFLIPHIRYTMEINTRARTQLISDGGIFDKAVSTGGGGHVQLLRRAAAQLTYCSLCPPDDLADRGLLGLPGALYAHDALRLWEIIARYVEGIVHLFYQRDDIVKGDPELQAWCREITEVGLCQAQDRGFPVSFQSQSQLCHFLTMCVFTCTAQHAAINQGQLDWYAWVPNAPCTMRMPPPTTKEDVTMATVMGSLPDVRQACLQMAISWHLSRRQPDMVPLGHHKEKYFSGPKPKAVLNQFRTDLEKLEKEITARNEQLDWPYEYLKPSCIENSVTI
#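 Purified human 12hLO (150 nM final) in 25 mM Hepes, 0.01% Triton X-100, pH 7.0 was preincubated 15 min at room temperature with compound. Then 40 uM arachidonic acid was added, 30 min. Hydroperoxide was read by Fe-XO absorbance ratio 573/405 nm.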
# ELG1 repair inh: qHTS screen for small molecules that inhibit ELG1-dependent DNA repair in human embryonic kidney (HEK293T) cells expressing luciferase-tagged ELG1. AID 504467, 2011. HEK293T ELG1-luciferase reporter, luminescence, 16 h; DNA damage induced by 5-fluorouridine. actives 2.3% (n = 330,000). Potency, µM (top dose mostly 46.1 µM), inactives show top-dose activity change, negative = inhibition, hits mostly inhibitors; also: nearly all actives have a fitted effect of over 55% in size
#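 Reporter activity after DNA damage by 5-fluorouridine is monitored. Compound-treated cells incubate 16 hr at 37 °C, then ONE-Glo is added for 30 min before luminescence reading.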
# RORg inh: qHTS for inhibitors of ROR gamma transcriptional activity. AID 2551, 2010. Nuclear receptor ROR-gamma (Mus musculus), P51450. actives 5.4% (n = 310,000). Drosophila S2 Gal4-RORgamma UAS-luciferase reporter, 20 h. Potency, µM (top dose mostly 53.6 µM), inactives show at the top dose activity change, negative = inhibition, most hits filed as inhibitors; also: nearly all actives have a fitted effect of over 60% in size
#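 Stable Schneider cell line, Gal4 DNA-binding domain fused to ROR gamma, UAS-luciferase. Cmpd 1 hr RT → CuSO4 700 uM final → 20 hr RT → luciferase reagent 10 min → luminescence.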
# VP16 counter: VP16 counterscreen qHTS for inhibitors of ROR gamma transcriptional activity; Drosophila S2 Gal4-VP16 UAS-luciferase, luminescence, 20 h; Potency, µM (highest dose often 53.6 µM), without a hit: top-dose activity, negative = inhibition, actives largely listed as inhibitors; actives 3.5% (n = 310,000); AID 2546, 2010;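 also: Gal4-VP16 expression switched on by copper sulfate through the metallothionein promoter; nearly all actives have a fitted effect of over 50% in size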
# DT40 TDP1 CPT: qHTS for Inhibitors of human tyrosyl-DNA phosphodiesterase 1 (TDP1): qHTS in cells in presence of CPT; chicken DT40 Tdp1-/-;hTDP1 cells + 20 nM CPT, ATP luminescence, 48 h; Potency, µM (top dose mostly 46.2 µM), for inactives: top-dose activity change, negative = growth inhibition, hits mostly inhibitors; actives 12% (n = 420,000); AID 686979, 2013; also: nearly all actives have a fitted effect of over 55% in size
#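 Cell growth measured by CellTiter-Glo luminescence after a minimum 48 h, 37 C compound exposure with 20 nM CPT in Tdp1-knockout DT40 cells stably expressing hTDP1, seeded 400/well; qHTS titration format.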
# Active calls of the source: *; ? = inconclusive; nt = no result given; [ ] = dose if it differs, or a comment. An excerpt weighted towards active compounds, which were near 15% of everything screened. Calls follow the shape of the dose curve; as a rule, active = well fitted curve in the direction sought with a large enough effect; inconclusive = small, poorly fitted or top-dose-only effect, or another doubt; inactive = no such curve, though single readings can be large; an effect the other way counts as inactive or inconclusive. % is scaled to controls: 0 for no effect and ±100 for the full control effect; potency is read from the fitted curve at half-maximal effect.
SMILES,TDP1 cell noCPT,ALOX12 inh,ELG1 repair inh,RORg inh,VP16 counter,DT40 TDP1 CPT
Cn1ncc2c(O/N=C(\N)c3ccc(C(F)(F)F)cc3)ncnc21,5.2µM*,8%,?,-43%,?,6.5µM*
COc1cc(C2c3c(-c4ccccc4)n[nH]c3C(=O)N2c2ccccc2)ccc1O (configuration not stated),?,5%,-13%,-44%,11%,?
Cc1ccnc(SCC(=O)N2CCN(C(c3ccccc3)c3ccccc3)CC2)n1,16µM*,-13%,?,-5%,7%,23µM*
CN(Cc1ccccc1)C(=O)c1cc2c(s1)-c1ccc(Cl)cc1SC2,23µM*,18%,nt,nt,nt,?
O=C(NCc1ccccc1)NC(=O)c1ccncc1,-25%,-30%,-1%,3%,-12%,-6%
Cc1ccccc1C(=O)NC(C)c1ccc2c(c1)OCO2 (configuration not stated),nt,-42%,nt,nt,nt,nt
O=C(NC(Cc1ccccc1)C(=O)N1CCN(c2ccccc2)CC1)c1ccco1 (configuration not stated),nt,-2%,nt,nt,nt,nt
C[C@H](CO)N1C[C@H](C)[C@@H](CN(C)Cc2ccc3c(c2)OCO3)Oc2cc(Br)ccc2S1(=O)=O,7.3µM*,-12%,nt,nt,nt,21µM*
O=C(Cc1ccc(N(Cc2ccccc2)C(=O)c2ccco2)cc1)NCc1ccco1,nt,9%,nt,nt,nt,nt
Cc1ccc(-n2nc(C(=O)Nc3ccc(C)c(F)c3)c(=O)n(C)c2=O)cc1,-26%,-4%,nt,nt,nt,-15%
CCc1ccc(N2CC(c3noc(-c4ccco4)n3)CC2=O)cc1 (configuration not stated),nt,-7%,nt,nt,nt,nt
CC(C)Oc1ccc(S(=O)(=O)N2CCOCC2)cc1NC(=O)C1COc2ccccc2O1 (configuration not stated),18µM*,69%,?,nt,nt,21µM*
COc1ccc(CCNc2ncnc3c2cnn3-c2ccc(C)c(Cl)c2)cc1,?,?,nt,nt,nt,21µM*
O=C(CS(=O)(=O)c1ccccc1)c1ccc(Br)cc1,nt,-14%,nt,nt,nt,nt
CCN(Cc1nc2ccccc2c(=O)[nH]1)C(=O)c1cccc(OCc2c(C)noc2C)c1,16µM*,17%,?,nt,nt,?
O=C(CCC(=O)NNC(=S)Nc1ccccc1)NCc1ccccc1,-11%,27%,nt,10µM*,?,14%
CCCCN(CCCC)S(=O)(=O)c1ccc(NC(=O)c2cccs2)cc1,21µM*,13%,23µM*,-19%,-27%,26µM*
COc1ccc(CN2CCc3nn(CC4CC4)c(=O)n3CC2)c(Cl)c1OC,nt,51%,nt,nt,nt,nt
COc1cccc(-c2noc(CCC(=O)N3CCN(c4cc(C)ccc4C)CC3)n2)c1,-18%,-30%,?,nt,nt,-28%
CCc1nc2c(OCCOc3ccc(F)cc3)cccn2c1N(C)C(=O)c1ccco1,16µM*,-11%,nt,nt,nt,21µM*
COc1ccc(C2C(C(=O)N3CCN(C)CC3)c3ccccc3C(=O)N2C2CCCCC2)cc1 (configuration not stated),-9%,0%[57.4 µM],-5%,-30%,0%,-17%
